# From PubChem BioAssay AID504850 (National Center for Advancing Translational Sciences (NCATS), 2011)
# About 1,200 (52%) of roughly 2,300 compounds were called active. Another 34% or so got no clear call; they are omitted. Calls follow the shape of the dose curve; as a rule, active = well fitted inhibition curve with a large enough effect; inconclusive = small, poorly fitted or top-dose-only effect, or effect the other way; inactive = no such curve, though single readings can be large or run the other way. So high a share suggests a set chosen from earlier hits. The list shows a part of the results.
# Experiment: Confirmation screen for delayed death inhibitors of the malarial parasite plastid, 48 hour incubation; also: nearly all actives have a fitted effect of over 65% in size
# Conditions: P. falciparum-infected erythrocytes, luciferase growth; series mostly up to 28.7 µM
# Summary of the method: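 Erythrocytes infected with luciferase-expressing P. falciparum (2% hematocrit, 0.1% parasitemia) incubated with compounds 48 hours at 37 C, 5% CO2, in RPMI/Albumax. Growth inhibition scored as reduced luminescence after detection reagent.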
# Potency is read from the fitted curve at half-maximal effect.
row,Compound,Potency
1,Cn1nnnc1Sc1ncnc2scc(-c3ccsc3)c12,4.47 µM (active)
2,O=C(CCC1N=C2c3ccccc3N=C(SCC(=O)NCc3ccco3)N2C1=O)NCc1ccco1 (stereo not drawn),inactive
3,CCc1ccc(OCCNC(=O)c2ccccc2SCc2ccccc2)cc1,14.1 µM (active)
4,O=C(Nc1ccc(N2CCN(C(=O)c3ccco3)CC2)cc1)c1ccc(F)cc1,11.2 µM (active)
5,COc1ccc(OC)c(CNC(=O)c2ccc(C)c(NC(=O)C3=C(C)OCCS3)c2)c1,12.6 µM (active)
6,COc1ccccc1OCC(=O)NNc1c2ccccc2nc2ccccc12,10 µM (active)
7,CN1CCN(C(=O)c2cc(COc3c(F)cccc3F)on2)CC1c1ccccc1 (stereo not drawn),inactive
8,CCOC(=O)C(C(=O)OCC)C(Nc1cccc(Br)c1)c1ccccc1 (stereo not drawn),14.1 µM (active)
9,O=C1c2ccccc2-n2c1nc1ccccc1c2=O,0.708 µM (active)
10,CC(C)C(=O)N1CCN(c2ccc(NC(=O)c3ccco3)cc2Cl)CC1,7.94 µM (active)
11,Cc1ccn2c(NC3CCCC3)c(-c3ccccn3)nc2c1,7.08 µM (active)
12,OC(c1cc(C(F)(F)F)nc2c(C(F)(F)F)cccc12)C1CCCCN1 (stereo not drawn),0.0447 µM (active)
13,C/C(CC(=O)NC1CCCCC1)=N\NC(=O)COc1ccc(C)cc1Br,inactive
14,Cc1cc2c(c(=O)n1Cc1ccco1)C(c1cccnc1)C(C#N)=C(N)O2 (stereo not drawn),inactive
15,N#Cc1c(SCC(=O)Nc2ccc(C(F)(F)F)cc2)sc2c(O)cc(=O)[nH]c12,0.316 µM (active)
16,COc1cccc(NC(=O)CSc2ccc3nnc(CCNC(=O)c4ccccc4)n3n2)c1,15.8 µM (active)
17,O=C1CSC(c2cccnc2)N1CCc1ccccn1 (stereo not drawn),inactive
18,Cc1ccc(NC(=O)c2ccc3c(SCC(=O)O)c4c(nc3c2)CCCC4)c(Br)c1,11.2 µM (active)
19,COCCN(C(=O)c1ccccc1F)c1nnc(-c2ccc(OC)cc2)s1,10 µM (active)
20,C=CCNC(=O)c1onc(CSc2cccc(Cl)c2)c1C(=O)O,inactive

row,Compound,Potency
1,O=c1c(Cl)cc(Cl)nn1-c1ccccc1,12.6 µM (active)
2,CCn1c(SCC(=O)Nc2ccc(C)cc2)nc2sc3c(c2c1=O)CCN(C)C3,1.41 µM (active)
3,O=C(CSc1nc2ccccc2n1-c1ccccc1)Nc1ncc(Cl)cc1Cl,11.2 µM (active)
4,CC(C)NS(=O)(=O)c1ccc(NC(=S)NC(=O)c2ccc(-c3ccccc3)cc2)cc1,5.01 µM (active)
5,CCOc1ccc(NC(=O)CC2C(=O)N(c3ccccc3)C(=O)N2CCOC)cc1 (stereo not drawn),inactive
6,Cc1cc(C)c(NC(=O)c2cccc3c2C(=O)N(C2CCCCC2)C3)c(C)c1,10 µM (active)
7,Clc1ccc2nnnc(-c3ccccc3)c2c1,3.98 µM (active)
8,CC(C)C[C@H](NC(=O)c1[nH]cnc1C(=O)N[C@@H](C)C(=O)OC(C)(C)C)C(=O)OC(C)(C)C,7.08 µM (active)
9,COCCNC(=O)c1cccc(OC2CCN(Cc3ccc(C(C)C)cc3)CC2)c1,14.1 µM (active)
10,CC1CCN(C(=O)Cn2cc(C(=O)c3ccco3)c3ccccc32)CC1,14.1 µM (active)
11,Cc1ccc(SCC(=O)Nc2ccccc2C(=O)O)cc1,inactive
12,O=[N+]([O-])c1cncc([N+](=O)[O-])c1Nc1cccc(O)c1,12.6 µM (active)
13,Cc1cc[n+]2cc(-c3cccc([N+](=O)[O-])c3)c(-c3cccc([N+](=O)[O-])c3)cc2c1,0.631 µM (active)
14,O=C(Cn1ncc2c3ccccc3n(Cc3cccc(Cl)c3)c2c1=O)NCc1ccccn1,14.1 µM (active)
15,CC(Oc1cccc(Cl)c1)C(=O)Nc1cc(S(=O)(=O)N2CCOCC2)ccc1N1CCCCC1 (stereo not drawn),5.01 µM (active)
16,CCOC(=O)c1cnc2ccccc2c1NCCc1ccc(OC)c(OC)c1,11.2 µM (active)
17,COc1ccccc1CN1CCCC(CN(CCN(C)C)C(=O)c2ccc(C)cc2)C1 (stereo not drawn),15.8 µM (active)
18,O=C(NCc1ccc2[nH]c3c(c2c1)CCCC3)c1ccc(S(=O)(=O)N2CCCC2)cc1,15.8 µM (active)
19,Cc1cccc(OCC(=O)NNc2c3ccccc3nc3ccccc23)c1,11.2 µM (active)
20,CCCCNC(=O)c1onc(CSc2cccc3ccccc23)c1C(=O)O,inactive

row,Compound,Potency
1,COc1ccc(CCNC(=O)C(=O)NCC2OCCN2S(=O)(=O)c2ccc3c(c2)OCCO3)cc1OC (stereo not drawn),11.2 µM (active)
2,Cc1c(-c2ccccc2)nc2ccccc2c1C(=O)Nc1ccncc1,0.501 µM (active)
3,O=C(NCc1ccccc1)c1c[nH]c2ccccc2c1=O,14.1 µM (active)
4,Cc1c(NC(=O)C(C)Sc2nccn2C)c(=O)n(-c2ccccc2)n1C (stereo not drawn),inactive
5,O=S(=O)(c1ccc(OCc2ccc(Br)cc2)cc1)N1CCOCC1,11.2 µM (active)
6,CC[n+]1ccccc1/C=C/c1ccc(N(C)C)cc1,2.24 µM (active)
7,O=[N+]([O-])c1c(Nc2ccccc2O)cc(Cl)c2nonc12,5.62 µM (active)
8,O=C(NCc1ccc2c(c1)OCO2)c1nc(S(=O)(=O)Cc2ccccc2F)ncc1Cl,inactive
9,Cc1cccc(-n2c(C)cc(/C=N\NC(=O)c3cccs3)c2C)c1,11.2 µM (active)
10,COc1ccc(CN2CCN(Cc3cc4ccccc4o3)CC2CCO)cc1C (stereo not drawn),14.1 µM (active)
11,CCCc1c(NC(=O)Nc2ccc(F)cc2)cnn1-c1ccc(Cl)cc1,12.6 µM (active)
12,CC(=O)N1CCCN(C(=O)c2cc(COc3c(F)cccc3F)on2)CC1,inactive
13,COc1cc(C(=O)Nc2ccc(Nc3ccccc3)cc2)cc(OC)c1OC,11.2 µM (active)
14,Cc1cc(C)c2[nH]c(C(=O)N3CCC(n4nccc4NC(=O)C4CC4)CC3)c(C)c2c1,12.6 µM (active)
15,O=C(CCN1C(=O)c2ccccc2C1=O)C1=NN[C@@H]2C(=O)N(c3ccc(F)cc3)C(=O)[C@H]12,inactive
16,Cc1onc(-c2c(F)cccc2Cl)c1C(=O)N1CCCCC1,inactive
17,CCN(CC)C(=O)C1CCCN(C(=O)c2cc(COc3ccc4ncccc4c3)on2)C1 (stereo not drawn),11.2 µM (active)
18,O=C(CCN1C(=O)/C(=C/c2ccccc2Cl)SC1=S)N1CCOCC1,15.8 µM (active)
